Sampled rows, rich in hits. Any-hit rate of the full collection: about 1.5%.
TDP1 inh: qHTS Assay for Inhibitors of Tyrosyl-DNA Phosphodiesterase (TDP1) | recombinant TDP1, AlphaScreen DNA substrate cleavage | Potency, µM (highest dose often 130 µM), without a hit: at the highest dose activity change, negative = inhibition, hits mostly inhibitors | 350,000 compounds, 0.28% hits | AID 485290, 2010; also: potency is read from the fitted curve at half-maximal effect; % is scaled to controls: 0 for no effect and ±100 for the full control effect; nearly all actives have a fitted effect of over 40% in size
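Here, a 5' biotin and 3' phosphotyrosine-FITC DNA oligonucleotide reports Tdp1 activity: intact substrate bridges AlphaScreen beads, while cleavage leaves a 3' phosphate and drops signal. All incubations at room temperature.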
PI5P4K alpha inh: qHTS for Inhibitors of phosphatidylinositol 5-phosphate 4-kinase (PI5P4K); Phosphatidylinositol 5-phosphate 4-kinase type-2 alpha (Homo sapiens), P48426; PI5P4Kalpha enzyme, ADP-Glo luminescence, 60 min; hits give low values; max response, %; 330,000 compounds, 1.2% hits; active = max response of -50% or lower; inconclusive = between -30% and -50%; inactive = -30% or higher; also: value at the top dose of about 77 µM; % is scaled to controls: 0 for no effect and ±100 for the full control effect
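PI5P4Kalpha ADP-Glo assay; 5 microM ATP final; 60 min RT reaction; HEPES pH 7.4/EGTA/CHAPS, 5% DMSO; controls lacking substrate or enzyme; luminescent end-point.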
PGK inhibitor: qHTS Assay to Find Inhibitors of Phosphoglycerate Kinase | 380,000 compounds, 0.043% hits | Potency, µM (titrated, usually from 57.5 µM), inactives show top-dose activity change, negative = inhibition, usual class: inhibitors | AID 602233, 2012 | Phosphoglycerate kinase, glycosomal (Trypanosoma brucei brucei), P07378 | PGK/GAPDH coupled, Kinase-Glo luminescence, 60 min; also: potency is read from the fitted curve at half-maximal effect; % is scaled to controls: 0 for no effect and ±100 for the full control effect; nearly all actives have a fitted effect of over 60% in size
Target sequence (P07378 whole entry, looked up): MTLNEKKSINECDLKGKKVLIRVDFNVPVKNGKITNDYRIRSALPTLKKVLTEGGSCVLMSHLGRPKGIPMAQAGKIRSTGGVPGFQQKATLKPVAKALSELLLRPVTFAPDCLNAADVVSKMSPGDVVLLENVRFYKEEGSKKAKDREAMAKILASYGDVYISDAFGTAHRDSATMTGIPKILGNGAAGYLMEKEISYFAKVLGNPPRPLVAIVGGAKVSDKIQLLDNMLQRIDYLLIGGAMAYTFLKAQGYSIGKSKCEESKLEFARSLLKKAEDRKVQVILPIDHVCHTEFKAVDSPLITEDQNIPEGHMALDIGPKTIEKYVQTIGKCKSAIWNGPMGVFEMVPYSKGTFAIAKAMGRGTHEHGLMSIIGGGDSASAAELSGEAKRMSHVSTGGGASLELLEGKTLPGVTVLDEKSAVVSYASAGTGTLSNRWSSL
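Recombinant glycosomal PGK reaction used 1,3-bisphosphoglycerate generated in-well by GAPDH (100nM final) in 100mM TEA pH 7.6, 5mM MgCl2, 0.01% Tween-20. After 60 minutes at room temperature, ATP was read by Kinase-Glo Plus luminescence end-point.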
FEN1 inh-1: qHTS Assay for the Inhibitors of Human Flap endonuclease 1 (FEN1). P39748. Recombinant FEN1 flap cleavage, fluorescence, 15 min. Potency, µM (titrated, usually from 114 µM), for inactives: top-dose activity change, negative = inhibition, hits mostly inhibitors. 390,000 compounds, 0.35% hits. AID 588795, 2011; also: potency is read from the fitted curve at half-maximal effect; % is scaled to controls: 0 for no effect and ±100 for the full control effect; nearly all actives have a fitted effect of over 65% in size
Target sequence (P39748 whole entry, looked up): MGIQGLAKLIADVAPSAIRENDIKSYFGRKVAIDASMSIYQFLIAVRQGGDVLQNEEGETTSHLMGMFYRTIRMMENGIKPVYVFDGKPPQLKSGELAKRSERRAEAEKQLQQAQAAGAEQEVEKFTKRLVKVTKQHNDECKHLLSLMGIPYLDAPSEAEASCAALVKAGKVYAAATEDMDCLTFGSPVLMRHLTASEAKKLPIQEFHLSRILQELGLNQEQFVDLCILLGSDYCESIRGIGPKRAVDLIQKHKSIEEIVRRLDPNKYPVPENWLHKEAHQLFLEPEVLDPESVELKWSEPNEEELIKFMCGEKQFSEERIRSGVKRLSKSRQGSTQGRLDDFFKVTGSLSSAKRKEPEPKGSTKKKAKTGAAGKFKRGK
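FEN1 at 10 nM preincubated with compounds 15 min at room temperature, then flap DNA substrate added at 50 nM final. Signal read at 0 and 15 min; concentration-response fitted with four-parameter Hill equation.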
WRN helicase inh-1: qHTS for Inhibitors of WRN Helicase. 360,000 compounds, 0.46% hits. AID 651768, 2012. Potency, µM (top dose mostly 114 µM), inactives show top-dose activity change, negative = inhibition, most hits filed as inhibitors. Bifunctional 3'-5' exonuclease/ATP-dependent helicase WRN (Homo sapiens), Q14191. WRN helicase unwinding, fluorescent forked duplex, kinetic; also: potency is read from the fitted curve at half-maximal effect; % is scaled to controls: 0 for no effect and ±100 for the full control effect; nearly all actives have a fitted effect of over 55% in size
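Primary qHTS, 1536-well format. 20 nM WRN + compound, 15 min RT; start with 100 nM forked fluorophore/quencher duplex, 2 mM ATP (final); kinetic read ex 525/em 598 nm.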
Tb PFK block: qHTS Assay to Find Inhibitors of T. brucei phosphofructokinase | ATP-dependent 6-phosphofructokinase (Trypanosoma brucei brucei), O15648 | T. brucei PFK, ADP-Glo luminescence | Potency, µM (titrated, usually from 57.5 µM), for the others: top-dose activity, negative = inhibition, most hits filed as inhibitors | 330,000 compounds, 0.17% hits | AID 485367, 2010;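 also: potency is read from the fitted curve at half-maximal effect; 0% = uninhibited 1x PFK enzyme wells and -100% = no-enzyme wells; nearly all actives have a fitted effect of over 60% in size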
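In TEA buffer at pH 8.0 with 5 mM MgCl2, enzyme (1.25 nM) converted F6P (0.5 mM) and ATP (0.1 mM) for 45 min at room temperature. ADP product was read by luciferase luminescence.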
FEN1 inh-2: qHTS Assay for the Inhibitors of FEN1: Confirmatory Assay for Cherry-picked Compounds | shares compounds with FEN1 inh-1 | FEN1 flap cleavage, TAMRA/BHQ2 fluorogenic DNA substrate | Potency, µM, actives largely listed as inhibitors | 880 compounds, 79% hits | AID 720498, 2013; also: potency is read from the fitted curve at half-maximal effect; nearly all actives have a fitted effect of over 60% in size
WRN helicase inh-2: qHTS for Inhibitors of WRN Helicase: Confirmatory Assay for Cherry-picked Compounds. shares compounds with WRN helicase inh-1. WRN helicase DNA unwinding, fluorescence kinetic. Potency, µM (highest dose often 57.1 µM), for inactives: top-dose activity, negative = inhibition, hits mostly inhibitors. 610 compounds, 63% hits; also: potency is read from the fitted curve at half-maximal effect; nearly all actives have a fitted effect of over 65% in size
TO displacement: qHTS for Inhibitors of WRN Helicase: Thiazole Orange DNA Binding Counterscreen | shares compounds with WRN helicase inh-1 | thiazole orange DNA binding displacement, fluorescence | AID 720499, 2013 | Potency, µM (titrated, usually from 57.1 µM), for the others: top-dose activity change, negative = inhibition, most hits filed as inhibitors | 610 compounds, 10% hits;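 also: drop in dye fluorescence marks compound binding to DNA; potency is read from the fitted curve at half-maximal effect; % is scaled to controls: 0 for no effect and ±100 for the full control effect; nearly all actives have a fitted effect of over 60% in size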
BLM helicase inh: qHTS for Inhibitors of WRN Helicase: BLM Helicase Counterscreen for WRN Inhibitors; Recombinant BLM helicase DNA unwinding, red fluorescence; shares compounds with WRN helicase inh-1; 610 compounds, 60% hits; Potency, µM (series often up to 57.1 µM), without a hit: at the top dose activity change, negative = inhibition, usual class: inhibitors; also: potency is read from the fitted curve at half-maximal effect; nearly all actives have a fitted effect of over 60% in size
* = called active by the depositor; i = inactive; ? = inconclusive; / = no result given; [ ] = dose if it differs, or a comment. Unless noted, calls follow the shape of the dose curve; as a rule, active = well fitted curve in the direction sought with a large enough effect; inconclusive = small, poorly fitted or top-dose-only effect, or another doubt; inactive = no such curve, though single readings can be large; an effect the other way counts as inactive or inconclusive.

SMILES | TDP1 inh | PI5P4K alpha inh | PGK inhibitor | FEN1 inh-1 | WRN helicase inh-1 | Tb PFK block | WRN helicase inh-2 | TO displacement | BLM helicase inh | others
Cc1cc(/C=C2\C(=O)NC(=O)N(Cc3ccccc3)C2=O)c(C)n1-c1ccc(Cl)c(C(=O)O)c1 | / | -94* | 13µM* | 79µM* | 28µM* | -12% | 6.8µM* | -12% | 1.9µM* | FEN1 inh-2=?
CCC(C)N1C(=O)/C(=C\c2cnc(N(C)C)nc2)C(=O)NC1=S (centres undefined) | 0% | -57* | -5% | -1% | 50µM* | 11% | -6% | 7% | -18%
O=C(CN1CCCC1)c1ccccc1 | / | / | / | -13% | / | / | / | / | /
CN(C)c1ccc(C=C2C(=O)NC(=O)NC2=O)cc1 | / | ? | -9% | -20% | -28% | / | / | / | /
[O-][Cl+]O | 6% | / | / | / | / | / | / | / | /
Cc1ccc(CCNC(=O)c2cc3cc(S(=O)(=O)N4CCCCC4)ccc3n2C)cc1 | 3% | / | 1% | ? | / | / | / | / | /
O=C1NC(=O)N(Cc2ccco2)C(=O)/C1=C/C=C/c1ccco1 | / | -83* | ? | 25µM* | 20µM* | 30µM* | 11µM* | -7% | 6.1µM* | FEN1 inh-2=43*
O=C1NC(=O)C(=Cc2c(Cl)cccc2Cl)C(=O)N1 | / | ? | 2% | 2% | 35µM* | / | 0% | -3% | -4%
Cc1ccc(S(=O)(=O)Oc2ccccc2C=C2C(=O)N(C)C(=O)N(C)C2=O)cc1 | -5% | ? | -1% | 0% | 45µM* | 10% | -22% | -3% | -18%
Cc1ccc2ccccc2c1 | 15% | / | / | / | / | / | / | / | /
Cc1ccc(OCCOc2cccc(C=C3C(=O)NC(=O)NC3=O)c2)c(C)c1 | 79µM* | -62* | -2% | ? | 35µM* | 3% | ? | -23% | 27µM*
CCN(CC)c1ccc(NC(=O)c2cccc(C)c2)cc1S(=O)(=O)Nc1ccccc1OC | -1% | ? | 4% | -9% | ? | -14% | / | / | /
CCN1/C(=C/C=C/C2=[N+](CC)c3ccccc3C2(C)C)C(C)(C)c2ccccc21 | / | ? | ? | / | 4.7µM* | / | 22µM* | i | 22µM* | FEN1 inh-2=67*
CN(C)CC(C(=O)Cc1ccccc1)c1ccccc1 (centres undefined) | / | 2 | i | 13% | 45µM* | / | 0.3µM* | 3% | ?
COc1cccc(OC)c1-c1nn2c(-c3n[nH]c4c3CCC4)nnc2s1 | -5% | / | / | ? | / | / | ? | ? | ? | FEN1 inh-2=?
OCCOc1ccccc1 | 5% | -11 | 2% | 24% | 2% | -1% | / | / | /
COc1ccc(C(=O)CN2CCOCC2)cc1F | 2% | -3 | -1% | -9% | -13% | 2% | / | / | /
C[n+]1c2cc(N)ccc2cc2ccc(N)cc21 | 3%[56.1 µM] | ? | 4% | 8.9µM* | 18µM* | / | 11µM* | / | 12µM*
CCOC(=O)C(O)(c1ccc(NC(=O)c2ccc(Cl)c(Cl)c2)cc1)C(F)(F)F (centres undefined) | 7% | 4 | 1% | 4% | -9% | -7% | / | / | /
O=C(COc1ccc(Br)cc1)N1CCN(C2CCCC2)CC1 | 7% | -6 | 7% | -14% | -10%[57.1 µM] | -9% | / | / | /
ClC(Cl)Br | 2% | / | / | / | / | / | / | / | /
O=C1NC(=O)C(=Cc2ccc3c(c2)OCO3)C(=O)N1 | 1% | / | / | / | / | 5% | / | / | /
CCCCC(=O)N/N=C/c1c(O)n(CCc2ccc(OC)c(OC)c2)c(=O)[nH]c1=O | 11% | -5 | -1% | 4% | -3% | -4% | / | / | /
COC1C(O)C(C)OC(OC2C(Oc3cccc4c(O)c5c(=O)oc6ccc(C)c7c(=O)oc(c34)c5c67)OC(C)C(O)C2O)C1O (centres undefined) | / | 10 | i | 1.8µM* | ? | / | 19µM* | ? | 63% | FEN1 inh-2=6*
CC(Cl)(Cl)Cl | 7% | / | / | / | / | / | / | / | /
CCN(CCCl)c1cc(CN(C)C)cc(NC(=O)c2ccc(C(=O)Nc3cc(CN(C)C)cc(N(CC)CCCl)c3)cc2)c1 | / | ? | 5% | ? | ? | / | 22µM* | -18% | ?

Screening results: PubChem BioAssay, National Center for Advancing Translational Sciences (NCATS)
